The text below walks through data of PubChem BioAssay (Tox21).

Assay [1] concerns the target Luciferin 4-monooxygenase (Photinus pyralis) (UniProt P08659). Nature of the assay: qHTS assay to identify small molecule inhibitors of firefly luciferase (AID 1224835). Note: nearly all actives have a fitted effect of over 25% in size. Note: potency is the fitted concentration of half-maximal effect. An outline of the steps: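 Quantitative HTS format; KM concentrations of both substrates. Purified P. pyralis FLuc activity quantified from luminescence images.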
Background: qHTS replaces the single test concentration by a dilution series.

Assay [2] in a line: qHTS assay to identify small molecule antagonists of the constitutive androstane receptor (CAR) signaling pathway - cell viability counter screen (AID 1224837). Note: nearly all actives have a fitted effect of over 45% in size. An outline of the steps:
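HepG2-CYP2B6-hCAR cells, 2500/well, 4 hr pre-incubation; compound titration, 15 conc.; CITCO 50 nM final; 23 hr, 37 C/5% CO2; CellTiter-Fluor, fluorescence intensity.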

In assay [3] the target is Nuclear receptor subfamily 1 group I member 3 (Homo sapiens) (UniProt Q14994). Nature of the assay: qHTS assay to identify small molecule agonists of the constitutive androstane receptor (CAR) signaling pathway (AID 1224839).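 For activation: HepG2 cells stably carrying human CAR and a CYP2B6 luciferase reporter.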 Note: nearly all actives have a fitted effect of over 15% in size. Note: potency is the fitted concentration of half-maximal effect. An outline of the steps:
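Readout: firefly luciferase luminescence via ONE-Glo. System: HepG2 double-stable for hCAR and CYP2B6-2.2kb. Conditions: 15-point compound titration, PK11195 at 0.75 uM final, 24 h incubation.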

Assay [4] can be described thus: qHTS assay to identify small molecule antagonists of the estrogen related receptor signaling pathway with the pleiotropic PPARgamma coactivator (PGC) from Tox21 10K library - cell viability counter screen (AID 1224840; active = well fitted cell-killing curve with a large enough effect in the repeat runs, not every such curve was filed as active; note: nearly all actives have a fitted effect of over 40% in size; note: potency is the fitted concentration of half-maximal effect). An outline of the steps: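 PGC/ERR cells, 2,000/well; 6 h pre-incubation 37 C/5% CO2; cpd in DMSO via pin tool; 17.5 h 37 C; CellTiter-Fluor, 30 min; fluorescence.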

A short description of assay [5]: qHTS assay to identify small molecule antagonists of the estrogen related receptor signaling pathway with the pleiotropic PPARgamma coactivator (PGC) from Tox21 10K library (AID 1224841; call rule not given here; note: actives are mostly falling curves and most rising ones were filed inactive; nearly all actives have a fitted effect of over 50% in size; note: potency is the fitted concentration of half-maximal effect). In a few lines:
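PGC/ERR cell line, 2,000 cells/well; 6 h pre-incubation 37 C/5% CO2; compounds (DMSO) pinned in; 18 h, 37 C; One-Glo, 30 min RT; luminescence.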

Assay [6] can be described thus: qHTS assay to identify small molecule agonists of the estrogen related receptor signaling pathway with the pleiotropic PPARgamma coactivator (PGC) from Tox21 10K library (AID 1224842). Note: nearly all actives have a fitted effect of over 15% in size. In a few lines: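 PGC/ERR reporter cells (NTP line) were seeded 2,000 per well, rested 6 h at 37 C/5% CO2, then pin-dosed with compounds in DMSO for 18 h at 37 C; luciferase read by One-Glo luminescence after 30 min at room temperature.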

Assay [7] deals with Thyrotropin receptor (Homo sapiens) (UniProt P16473). Nature of the assay: qHTS assay to identify small molecule agonists of the thyroid stimulating hormone receptor (TSHR) signaling pathway (AID 1224843; calls by dose curve; note: nearly all actives have a fitted effect of over 45% in size; note: potency is the fitted concentration of half-maximal effect). In a few lines:
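Cell line HEK293 with TSHR; density 800/well. Exposure 30 min RT. Readout HTRF cAMP (cAMP-d2/anti-cAMP-cryptate), 1 h RT before reading.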

Assay [8] can be described thus: qHTS assay to identify small molecule agonists of the hypoxia (HIF-1) signaling pathway - cell viability counter screen (AID 1224844; calls by dose curve; note: nearly all actives have a fitted effect of over 50% in size; note: potency is the fitted concentration of half-maximal effect). An outline of the steps: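 ME-180 HRE-bla cells, 2,000/well, 0.5% dialyzed FBS; 5 hr settle, 17 hr compound at 37C/5% CO2; CCF4-AM reporter read first, then CellTiter-Glo luminescence after 30 min RT.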
Assay [9] can be described thus: qHTS assay to identify small molecule agonists of H2AX (AID 1224845; active = well fitted activation curve with a large enough effect in the signal ratio in the repeat runs, not every such curve was filed as active; the % refers to the signal ratio). An outline of the steps: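 Wild-type CHO-K1 cells plated overnight, then exposed 3 hr at 37C to compounds at 15 concentrations (0.76% DMSO). Lysed, then HTRF anti-pH2AX(S139)-cryptate/anti-H2AX-d2 detection after 24 hr at room temperature; emissions 665 and 620 nm.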
A short description of assay [10]: qHTS assay to identify small molecule agonists of H2AX - cell viability counter screen (AID 1224847; calls by dose curve; note: nearly all actives have a fitted effect of over 30% in size; note: potency is the fitted concentration of half-maximal effect). In a few lines:
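For this counter screen, overnight-attached CHO-K1 cells received test compounds (15 concentrations, 0.76% DMSO final); 3 hr later at 37C, CellTiter-Glo reagent was added and luminescence recorded after 30 min at room temperature.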

Assay [11] can be described thus: qHTS assay to identify small molecule agonists of the estrogen related receptor (ERR) signaling pathway from Tox21 library (AID 1224849; calls by dose curve; note: nearly all actives have a fitted effect of over 15% in size). The settings on record: ERR reporter cell line, ONE-Glo luciferase, 18 h. In a few lines:
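ERR cells, 6 h pre-incubation 37 C/5% CO2; cpd in DMSO pinned; 18 h 37 C; ONE-Glo added, 30 min RT; luminescence read. Agonist mode, qHTS.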

Assay [12] in a line: qHTS RealTime-Glo MT Cell Viability Assay in HepG2 cells - 24 hour (AID 1224867). Note: nearly all actives have a fitted effect of over 50% in size. Note: potency is the fitted concentration of half-maximal effect. An outline of the steps:
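Cells + NanoLuc/prosubstrate dispensed (600 cells/well) → 5 h at 37 C/5% CO2 → compounds in DMSO transferred → 40 h incubation at 37 C, luminescence read at 0, 8, 16, 24, 32, 40 h.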

The nature of assay [13]: qHTS RealTime-Glo MT Cell Viability Assay in HEK293 cells - 32 hour (AID 1224868). Note: nearly all actives have a fitted effect of over 50% in size. Note: potency is the fitted concentration of half-maximal effect. In a few lines: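 Tox21 10K qHTS, HEK293, 600 cells/well, RealTime-Glo reagent co-dispensed with cells; 5 h preincubation, compound by pintool, 37 C, luminescence at 0–40 h.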
Assay [14] is described as follows: A CellTox Green Cytotoxicity Assay to monitor cytotoxicity in HEK293 cells - 0 hour (AID 1224869). Note: nearly all actives have a fitted effect of over 50% in size. In a few lines: (§1)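 Nonlytic real-time cytotoxicity: HEK293 + CellTox Green reagent plated, 5 h preincubation, pintool compound addition (23 nL in DMSO), 37 C for 40 h, fluorescence measured at successive time points.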
Assay [15] is described as follows: qHTS RealTime-Glo MT Cell Viability Assay in HepG2 cells - 40 hour (AID 1224870). Note: nearly all actives have a fitted effect of over 50% in size. Note: potency is the fitted concentration of half-maximal effect. In a few lines: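 HepG2 cells mixed with RealTime-Glo MT reagents (NanoLuc plus cell-permeant prosubstrate) were seeded at 600 cells/well, incubated 5 h at 37 C/5% CO2, then pinned with compounds in DMSO; nonlytic luminescence tracked viability during 40 h treatment.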
A short description of assay [16]: A CellTox Green Cytotoxicity Assay to monitor cytotoxicity in HEK293 cells - 40 hour (AID 1224871). Note: nearly all actives have a fitted effect of over 45% in size. Note: potency is the fitted concentration of half-maximal effect. In a few lines:
as §1

The target of assay [17] is Nuclear receptor subfamily 1 group I member 3 (Homo sapiens) (UniProt Q14994). Nature of the assay: qHTS assay to identify small molecule antagonists of the constitutive androstane receptor (CAR) signaling pathway (AID 1224838).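 Note: HepG2 cells stably expressing hCAR with CYP2B6 luciferase reporter stimulated by CITCO; nearly all actives have a fitted effect of over 40% in size.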 In a few lines:
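HepG2-CYP2B6-hCAR cells; 4 h pre-incubation; cpd (15 conc) + CITCO 50 nM final; 24 h, 37 C/5% CO2; ONE-Glo, luminescence.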

Assay [18] can be described thus: qHTS assay to identify small molecule agonists of the hypoxia (HIF-1) signaling pathway (AID 1224846; active = well fitted activation curve with a large enough effect in the signal ratio in the repeat runs, not every such curve was filed as active; the % refers to the signal ratio). In a few lines:
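Cell line: CellSensor HRE-bla ME-180; 2,000 cells/well; 0.5% dialyzed FBS; 5 h preincubation; DMSO compound pin transfer; 17 h, 37C, 5% CO2; CCF4-AM added; bla FRET signal scored for activation.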

The nature of assay [19]: qHTS assay to identify small molecule antagonists of the estrogen related receptor (ERR) signaling pathway from Tox21 library (AID 1224848). Note: nearly all actives have a fitted effect of over 50% in size. Note: potency is the fitted concentration of half-maximal effect. In a few lines:
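Screening used an ERR reporter line supplied by NTP, exposed for 18 h at 37 C to library compounds delivered in DMSO. Signal was luciferase luminescence developed with ONE-Glo at room temperature for 30 min.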

“And” between values parts separate entries of the source, which are not always exact repeats. Identical values can stand only once. Values without a mark were called inactive. Results filed as inconclusive are left out. The source made the active and inactive calls. Unless noted, calls come from the whole dose curve; as a rule, active = well fitted curve in the direction sought with a large enough effect in the repeat runs; inconclusive = weak or mixed curves; inactive = no such curve, though single readings can be large; an effect the other way counts as inactive or inconclusive.
% is set by controls: 0 for no effect and ±100 for the full control effect.

Sequence of Luciferin 4-monooxygenase (Photinus pyralis) (P08659 whole entry, looked up): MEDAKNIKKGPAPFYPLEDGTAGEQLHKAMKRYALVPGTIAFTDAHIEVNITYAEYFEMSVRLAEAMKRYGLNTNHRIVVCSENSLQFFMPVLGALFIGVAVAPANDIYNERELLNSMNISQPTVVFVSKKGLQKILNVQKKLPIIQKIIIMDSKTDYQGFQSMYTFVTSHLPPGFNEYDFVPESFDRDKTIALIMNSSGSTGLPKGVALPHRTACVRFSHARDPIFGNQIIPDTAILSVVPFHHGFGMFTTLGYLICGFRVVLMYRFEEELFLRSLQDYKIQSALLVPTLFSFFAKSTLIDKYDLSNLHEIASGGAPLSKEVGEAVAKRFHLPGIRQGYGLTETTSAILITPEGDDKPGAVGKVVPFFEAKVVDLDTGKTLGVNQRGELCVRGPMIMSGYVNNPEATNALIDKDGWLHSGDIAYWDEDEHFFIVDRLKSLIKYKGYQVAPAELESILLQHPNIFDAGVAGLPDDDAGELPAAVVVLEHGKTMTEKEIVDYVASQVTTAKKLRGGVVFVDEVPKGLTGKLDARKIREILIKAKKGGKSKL
Sequence of Nuclear receptor subfamily 1 group I member 3 (Homo sapiens) (Q14994 whole entry, looked up): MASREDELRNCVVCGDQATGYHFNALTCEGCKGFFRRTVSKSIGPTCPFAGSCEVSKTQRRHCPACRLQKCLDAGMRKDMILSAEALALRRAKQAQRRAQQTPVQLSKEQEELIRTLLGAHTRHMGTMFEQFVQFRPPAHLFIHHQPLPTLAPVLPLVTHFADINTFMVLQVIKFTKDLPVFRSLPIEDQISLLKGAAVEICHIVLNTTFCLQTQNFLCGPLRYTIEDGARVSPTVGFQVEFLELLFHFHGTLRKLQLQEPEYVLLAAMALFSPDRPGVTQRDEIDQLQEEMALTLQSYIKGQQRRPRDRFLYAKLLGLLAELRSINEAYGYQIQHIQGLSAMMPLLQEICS
Sequence of Thyrotropin receptor (Homo sapiens) (P16473 whole entry, looked up): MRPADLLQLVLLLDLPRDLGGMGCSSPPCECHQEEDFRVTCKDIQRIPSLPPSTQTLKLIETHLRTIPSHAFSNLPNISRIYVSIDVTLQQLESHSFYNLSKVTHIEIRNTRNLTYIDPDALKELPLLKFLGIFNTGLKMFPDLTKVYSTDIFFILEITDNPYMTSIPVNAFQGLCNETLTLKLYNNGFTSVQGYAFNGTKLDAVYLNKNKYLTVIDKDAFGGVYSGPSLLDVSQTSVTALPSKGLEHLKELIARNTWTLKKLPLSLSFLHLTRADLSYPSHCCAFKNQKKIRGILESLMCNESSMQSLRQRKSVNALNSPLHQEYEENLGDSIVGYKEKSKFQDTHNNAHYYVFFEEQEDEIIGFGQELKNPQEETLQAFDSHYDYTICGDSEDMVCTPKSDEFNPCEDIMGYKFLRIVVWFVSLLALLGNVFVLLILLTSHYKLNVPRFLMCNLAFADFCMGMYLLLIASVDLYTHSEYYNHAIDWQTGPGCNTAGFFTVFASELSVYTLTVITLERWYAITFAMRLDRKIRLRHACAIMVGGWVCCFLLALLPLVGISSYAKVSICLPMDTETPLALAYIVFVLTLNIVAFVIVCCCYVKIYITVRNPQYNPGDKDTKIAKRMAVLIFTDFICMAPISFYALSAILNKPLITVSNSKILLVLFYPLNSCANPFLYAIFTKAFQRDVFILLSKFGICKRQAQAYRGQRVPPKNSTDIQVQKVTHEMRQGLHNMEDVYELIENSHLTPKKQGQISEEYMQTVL

For the compound `CCN(CCN)c1cccc(C)c1`, the Potency result in assay [1], in assay [2], in assay [3], in assay [4], in assay [5] and in [6] was “inactive” throughout. The Potency result in [7], in assay [8], in assay [9], in assay [10], in assay [12] and in [13] was “inactive” throughout. Besides, the Potency result in assay [14], in assay [15] and in assay [16] was “inactive” throughout. Moreover, the activity change, positive = activation in [11] (at 92.4 µM (top of the series)) was -29% and -22.9%.
With `Cc1c(C)c([N+](=O)[O-])c(C(C)(C)C)c([N+](=O)[O-])c1C`, the Potency entry in [1], in assay [2], in [17], in [4], in assay [5] and in [6] was “inactive” throughout. Also, the Potency entry in assay [8], in [9], in assay [18], in assay [19], in [12] and in assay [13] was “inactive” in each case. Also, the Potency entry in assay [14], in [15] and in [16] was “inactive” throughout. In addition, the Potency in assay [3] is 27.3 µM (active). Also, in assay [11] (at 92.4 µM (top of the series)), the activity change, positive = activation was -6.21%.
Turning to `C#CC1(O)CC[C@H]2[C@@H]3CCC4=CCCC[C@@H]4[C@H]3CC[C@@]21C` (stereo partly drawn), the Potency result in assay [1], in assay [2], in [5], in [6], in assay [9] and in [14] was “inactive” in each case. Further, the Potency in [4] is 33.5 µM (active); in assay [7], 19.3 µM (active); in assay [8] it was 21.9 µM (active) and 15.1 µM (active); in assay [10] it was 89.8 µM (active); in assay [12] it was 21.3 µM (active); in assay [13], 17.4 µM (active) and 19 µM (active). The Potency in [15] was 49 µM (active) and 23.9 µM (active); in assay [16] it was 34.7 µM (active) and 21.3 µM (active). In addition, the figures for the activity change, positive = activation in assay [11] (at 42.5 µM (top of the series)) and in assay [11] (at 92.4 µM (top of the series)) were -49.7% and -45.9%, respectively.
Regarding `S=C([S-])NCCNC(=S)[S-].S=C([S-])NCCNC(=S)[S-].[Mn+2].[Zn+2]`, the Potency in [1] was 15.5 µM (active). The Potency result in assay [2], in assay [4], in assay [7], in [8], in assay [9] and in assay [14] was “inactive” in each case. The Potency entry in assay [15] and in assay [16] was “inactive” in each case.
`CCCC[P+](C)(CCCC)CCCC`: the Potency result in assay [1], in [2], in assay [17], in [3], in assay [4] and in assay [7] was “inactive” throughout. In addition, the Potency result in [8], in [9], in assay [18], in [10], in assay [14] and in [15] was “inactive” in each case. The Potency result in [16] was “inactive”.
In the case of `COC(=O)C1=C(C)NC(C)=C(C(=O)OCCN2CCN(C(c3ccccc3)c3ccccc3)CC2)C1c1cccc([N+](=O)[O-])c1` (stereo not drawn), the Potency entry in assay [1], in assay [17], in assay [3], in [6], in assay [7] and in assay [10] was “inactive” throughout. Moreover, the Potency result in assay [14] and in assay [16] was “inactive” each time. In addition, the figures for the Potency in assay [5] and in [19] were 9.44 µM (active) and 11.9 µM (active), respectively. Further, in assay [11] (at 42.5 µM (top of the series)), the activity change, positive = activation was -44.8%.
For `CCc1ccc(Br)cc1`, the Potency entry in assay [1], in assay [17], in [3], in assay [4], in [5] and in assay [6] was “inactive” in each case. Further, the Potency entry in assay [7], in assay [8], in [9], in assay [18], in assay [10] and in assay [19] was “inactive” throughout. In addition, the Potency entry in assay [12], in assay [13], in assay [14], in [15] and in assay [16] was “inactive” throughout. Besides, the activity change, positive = activation in assay [11] (at 92.4 µM (top of the series)) is 5.1%.
Consider `COCCOc1cc2cc(C(=O)NC3CCN(C(C)C)CC3)n(CC(=O)Nc3ccc(Cl)cn3)c2cn1`, for which the Potency result in assay [1], in assay [2], in assay [4], in assay [7], in assay [8] and in assay [9] was “inactive” throughout. Moreover, the Potency result in assay [18], in assay [10], in [12], in assay [13], in assay [14] and in assay [15] was “inactive” throughout. Moreover, the Potency result in [16] was “inactive”.
